Measured values from PubChem BioAssay AID1851 (National Center for Advancing Translational Sciences (NCATS), 2009).
Among all 16,000 compounds or so, about 2,600 (16%) were called active. About 20% were inconclusive and are not listed. The list is a sample of the results. A number with no mark means an inactive call. Calls come from the whole dose curve; as a rule, active = well fitted curve in the direction sought with a large enough effect; inconclusive = small, poorly fitted or top-dose-only effect, or effect the other way; inactive = no such curve, though single readings can be large or run the other way.

These molecules were tested against Cytochrome P450 2D6 (Homo sapiens) (UniProt P10635) (assay: Cytochrome panel assay with activity outcomes). Conditions: recombinant CYP, pro-luciferin dealkylation, luminescence, p450-cyp2d6; series mostly up to 57.1 µM.
% is set by controls: 0 for no effect and ±100 for the full control effect.

Chain of Cytochrome P450 2D6 (Homo sapiens) (P10635 whole entry, looked up): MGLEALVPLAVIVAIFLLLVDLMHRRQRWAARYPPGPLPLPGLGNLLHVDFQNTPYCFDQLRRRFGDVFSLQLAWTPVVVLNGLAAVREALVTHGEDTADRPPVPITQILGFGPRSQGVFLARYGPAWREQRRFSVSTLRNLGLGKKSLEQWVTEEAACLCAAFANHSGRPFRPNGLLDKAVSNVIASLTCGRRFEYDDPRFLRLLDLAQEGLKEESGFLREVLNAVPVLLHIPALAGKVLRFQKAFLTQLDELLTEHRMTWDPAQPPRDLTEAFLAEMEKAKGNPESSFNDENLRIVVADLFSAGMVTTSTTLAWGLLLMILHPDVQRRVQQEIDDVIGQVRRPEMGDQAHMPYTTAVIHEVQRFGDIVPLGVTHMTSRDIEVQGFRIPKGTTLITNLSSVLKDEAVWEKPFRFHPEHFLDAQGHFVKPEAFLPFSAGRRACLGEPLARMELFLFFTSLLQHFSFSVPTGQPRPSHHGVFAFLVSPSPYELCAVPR

Row | Compound | AC50 | activity, negative = inhibition
1 | CCOC(=O)Cc1csc(NC(=O)CCCCCN2C(=O)c3ccccc3C2=O)n1 | 14.1 µM (active) | –
2 | CN(C)S(=O)(=O)Oc1ccsc1C(=O)Nc1ccc(Cl)cc1 | 22.4 µM (active) | –
3 | O=C1CC(=O)N(CCc2ccc(F)cc2)C(=O)N1 | inactive | –
4 | C/C(=N\N1CCN(C2c3ccccc3-c3ccccc32)CC1)c1ccncc1 | 0.178 µM (active) | –
5 | COc1cccc(Cn2c(=O)c(-c3ccc(Cl)cc3)nc3cnc(OC)nc32)c1 | inactive | –
6 | CCN(CC)c1ccc(NC(=O)c2cccc(F)c2)c(C)c1 | inactive | –
7 | C[C@@H](O)[C@H]1C(=O)N2C(C(=O)O)=C(S[C@@H]3CN[C@H](C(=O)N(C)C)C3)[C@H](C)[C@H]12 | – | 4.97% [at 25.6 µM]
8 | CCOc1nc(N=C(N)N)nc2c(C)cccc12 | inactive | –
9 | CCNc1nnc(-c2ccncc2)s1 | inactive | –
10 | O=C(NC[C@@H](O)CO)c1c(I)c(C(=O)NC[C@@H](O)CO)c(I)c(N(CCO)C(=O)CO)c1I | inactive | –
11 | CCC(=O)c1ccc(OCC(O)CN(CCc2ccccc2)Cc2ccccc2)cc1 (stereo not given) | 1 µM (active) | –
12 | CCCCOc1ccc(-c2nnn(CC(=O)c3c[nH]c4ccccc34)n2)cc1 | inactive | –
13 | CCn1c(-c2ccccc2Cl)nn(CC(=O)Nc2ccccc2OC)c1=S | inactive | –
14 | O=S1(=O)[C@H]([C@H]2CC3c4ccccc4C2c2ccccc23)[C@@H](N2CCCCC2)[C@@H]1c1ccccc1 | 3.16 µM (active) | –
15 | CCOC(=O)C1=C(N)Oc2ccc(Br)cc2[C@@H]1[C@@H](C#N)C(=O)OCC | inactive | –
16 | Nc1nc2c(nc(Br)n2[C@@H]2O[C@H]3COP(=O)(O)O[C@@H]3[C@H]2O)c(=O)[nH]1 | inactive | –
17 | COc1cccc2cc3c(=O)oc4ccccc4c3nc12 | inactive | –
18 | Cc1c(Cl)cccc1NC(=O)c1ccc(-n2ccnc2)nc1 | 0.0316 µM (active) | –
19 | COc1ccc(NC(=O)C2(c3ccc(NC(=O)c4ccc(C)cc4)cc3)CCCC2)cc1 | inactive | –
20 | Clc1ccc(-c2nnc(-c3ccc(Br)cc3)c(N3CCSCC3)n2)cc1 | inactive | –
21 | CC(NC(=O)c1ccc(N2CCCC2=O)cc1)c1ccccc1 (stereo not given) | 7.94 µM (active) | –
22 | Cc1noc(C)c1-c1cncnc1N(C)Cc1ccco1 | inactive | –
23 | CCOC(=O)CSc1nnc(CNC(=O)c2ccc(OC)cc2)n1C1CCCCC1 | inactive | –
24 | COc1ccc(C(=O)NC(=S)NC(C)(C)C)cc1Br | inactive | –
25 | CCOc1ccc(C(=O)O)cc1OC | inactive | –
26 | COCCn1c(=O)cnc2cnc(Oc3ccc(OC)cc3)nc21 | inactive | –
27 | CC(=O)OC[C@@H]1O[C@H](CCO/N=C(\C)CCN2CCCc3nc(C)c(C)cc32)C=C[C@@H]1OC(C)=O | – | -15.6% [at 11.4 µM]

Row | Compound | AC50 | activity, negative = inhibition
28 | CCOC(=O)CSc1nc(-c2ccccc2)nc2ccccc12 | inactive | –
29 | CCNc1ncc2nc(-c3ccc(F)cc3)c(=O)n(C)c2n1 | inactive | –
30 | O=C(O)C1CCCCC1C(=O)Nc1cc(Cl)ccc1Cl (stereo not given) | inactive | –
31 | CCCCCCCCCCCCCCC/C=C\[C@H](O)[C@@H](NC(=O)CCCCCCCCCCCCC)OC (tested in a mixture with another compound) | inactive | –
32 | Cc1cc(C)cc(NC(=O)C/C(N)=N/O)c1 | inactive | –
33 | CN(C)c1ncc2nc(-c3ccc(F)cc3)c(=O)n(Cc3ccc(F)cc3)c2n1 | inactive | –
34 | CCOC(=O)/C(C(N)=NCCCO)=C(/O)c1ccccc1 | inactive | –
35 | CCOC(=O)C1=NOC(CNC(=O)C2=NOC(CNC(=O)c3c(-c4ccccc4Cl)noc3C)C2)C1 (stereo not given) | inactive | –
36 | COc1cc(/C=N\Nc2ccc([N+](=O)[O-])cc2)ccc1OCC(=O)Nc1ccc(C)c(C)c1 | inactive | –
37 | COc1cccc(-c2cc(C(F)(F)F)nc(N3CCN(c4ccccc4)CC3)n2)c1 | inactive | –
38 | O=C1CC[C@H](NC(=O)c2ccccc2)C(=O)N1 | – | 1.49% [at 11.4 µM]
39 | COC(=O)[C@@]1(Cc2ccc(F)cc2)[C@H]2c3cc(C(=O)N4CCCC4)n(Cc4ccc(OC(F)(F)F)cc4)c3C[C@H]2CN1C(=O)c1ccccc1 | inactive | –
40 | CN(C)c1ccc(/C=C2\SC(=S)N(Nc3ncc(C(F)(F)F)cc3Cl)C2=O)cc1 | inactive | –
41 | O=C(Cn1cnc2c(oc3ccccc32)c1=O)NCc1ccco1 | inactive | –
42 | O=C(O)c1ccccc1C(=O)NCc1ccc(F)cc1 | inactive | –
43 | CCOCCCNC(=O)C1CCN(S(=O)(=O)N2CC(C)CC(C)C2)CC1 (stereo not given) | inactive | –
44 | Cc1nnsc1SCC(=O)O | inactive | –
45 | Cc1cc(C)cc(-n2c(O)c(C=NC3CCS(=O)(=O)C3)c3ccccc3c2=O)c1 (stereo not given) | inactive | –
46 | CC(=O)OC[C@H]1O[C@@H](O/N=C(\C)CCN2CCCCc3nc(C)c(C)cc32)[C@H](OC(C)=O)[C@@H](OC(C)=O)[C@H]1OC(C)=O | 3.98 µM (active) | –
47 | COc1cc(OC)c(NC(=S)Nc2cccc(C(C)=O)c2)cc1Cl | 15.8 µM (active) | –
48 | O=C(CNC(=O)c1cccs1)NCC(=O)OCc1ccc(Cl)cc1 | 15.8 µM (active) | –
49 | O=C(c1ccncc1)N1CCC[C@@]2(CCN(c3ncccn3)C2)C1 | inactive | –
50 | Cc1ccccc1OCCCN1CCCC1 | 14.1 µM (active) | –
51 | CC1(C)N=C(N)N=C(N)N1CCCCc1ccccc1 | 3.16 µM (active) | –
52 | Cc1[nH]n(-c2ccccc2)c(=O)c1CCOC(=O)c1ccc(C(F)(F)F)cc1 | inactive | –
53 | CCC/C=C(\CCC)C(NS(=O)(=O)c1cccs1)c1ccc(C(=O)OC)cc1 (stereo not given) | 6.31 µM (active) | –
54 | COc1ccc(C(C(=O)NC2CCCCC2)N(C(=O)c2sc(C)nc2C)c2ccc(OC)cc2)cc1 (stereo not given) | inactive | –

Row | Compound | AC50 | activity, negative = inhibition
55 | O=C1c2ccccc2C(Cc2ccncc2)(Cc2ccncc2)c2ccccc21 | inactive | –
56 | O=C(Cc1ccc(Cl)cc1)N1CCN(C(=O)c2ccco2)CC1 | inactive | –
57 | O=C(c1cccc(F)c1)N1CCC2(CC1)CCN(c1ccccc1)CC2 | inactive | –
58 | NC(N)=Nc1nc2ccc([N+](=O)[O-])cc2[nH]1 | – | 2.98% [at 11.4 µM]
59 | COc1cc(/C=C(\C#N)C(=O)NCC2CCCO2)c([N+](=O)[O-])cc1OC (stereo not given) | inactive | –
60 | CC1CCCC(NC(=O)C2CCN(S(=O)(=O)N3CCC4(CC3)OCCO4)CC2)C1C (stereo not given) | inactive | –
61 | N#Cc1c(NC(=O)C2CC(c3ccccc3Cl)=NO2)sc2c1CCC2 (stereo not given) | inactive | –
62 | OCCCCNCc1ccc(OCc2ccccc2Cl)cc1 | 3.55 µM (active) | –
63 | Cc1cc(C(=O)OCC(=O)NCCCN2CCCC2=O)c2ccccc2n1 | inactive | –
64 | FC(F)(F)c1nnc(-c2ccccc2)nc1Sc1ccccc1 | inactive | –
65 | CCNc1ncc2nc(-c3ccccc3)c(=O)n(CCc3ccccc3)c2n1 | 10 µM (active) | –
66 | Cc1ccccc1-c1cncnc1NCc1cccs1 | 12.6 µM (active) | –
67 | O=C1c2cccnc2C(=O)N1Cc1ccc(F)cc1 | inactive | –
68 | O=C(CNC(=O)c1ccco1)OCc1c(F)cccc1Cl | inactive | –
69 | Cc1nnc(-c2cnn(-c3ccccc3)c2N)n1Cc1ccncc1 | inactive | –
70 | CC1CN(C(=O)c2cc3c(s2)CCC3)CC(C)O1 (stereo not given) | inactive | –
71 | O=C1CN(C(=O)c2ccc(Br)o2)C(c2ccc(F)cc2)c2cc(Cl)ccc2N1 (stereo not given) | inactive | –
72 | O=C(O)CSc1sc(=S)sc1SCC(=O)O | inactive | –
73 | CC(=O)OCc1c(C(F)(F)F)nn(C)c1Sc1ccccc1 | inactive | –
74 | O=C(COc1ccc(Br)cc1)Nc1ccc([N+](=O)[O-])cn1 | inactive | –
75 | CC(C)NC1(C(N)=O)CCN(Cc2ccccc2)CC1 | 0.631 µM (active) | –
76 | CCCCn1cnc2c(cnn2-c2ccc(F)cc2)c1=O | inactive | –
77 | Cc1ccc2oc(-c3cccc(NC(=S)NC(=O)/C=C/c4ccco4)c3)nc2c1 | inactive | –
78 | CC(C)NC(=O)N1CCC2(CC1)CCN(C(=O)c1ccncc1)CC2 | inactive | –
79 | O=c1c2ccccc2nc2n1C(CSc1ccc(F)cc1)CN2 (stereo not given) | inactive | –
80 | CC1(C)CC(=O)C(CCCN2C(=O)c3ccccc3C2=O)C(=O)C1 | inactive | –
81 | c1nc(N2CCNCC2)c2cc(-c3ccc4c(c3)OCO4)ccc2n1 | 2.51 µM (active) | –

Row | Compound | AC50 | activity, negative = inhibition
82 | CCOC(=O)C1=C(C)C(c2ccccc2OC)NC(=S)N1 (stereo not given) | inactive | –
83 | COC(=O)Nc1ccc2[nH]cc(CCNC(C)=O)c2c1 | inactive | –
84 | COC(=O)Cn1nc(-c2ccccc2)n(-c2ccccc2)c1=S | inactive | –
85 | CS(=O)(=O)Nc1cccc(-c2nccc(-n3ccnc3)n2)c1 | 12.6 µM (active) | –
86 | S[C@@H]1CCCN(Cc2ccccc2)C1 | 0.794 µM (active) | –
87 | COc1ccc(OC)c(NC(=O)C(CC(=O)O)NCc2ccco2)c1 (stereo not given) | inactive | –
88 | C=C(C)[C@@H]1CC=C(C(=O)O)CC1 | inactive | –
89 | CCOC(=O)c1c(C)oc2c1cc(O)c1ccccc12 | inactive | –
90 | CC(C)=CCC/C(C)=C/CO/N=C1/C[C@@H](O)[C@@H](O)[C@@H]2[C@H]3C(=O)N(c4ccc(F)cc4F)C(=O)[C@@H]3CC[C@@H]12 | – | 8.95% [at 11.4 µM]
91 | CN1c2ccccc2Oc2c(c(=O)n(C)c(=O)n2C)C1c1cccc([N+](=O)[O-])c1 (stereo not given) | inactive | –
92 | OC[C@@H]1O[C@H](O)[C@@H](Cl)[C@H](O)[C@@H]1O | inactive | –
93 | COC(=O)[C@H](Cc1ccccc1)NC(=O)[C@@H](C)CO | – | 3.71% [at 11.4 µM]
94 | CC1=C/C(=C(/c2ccc(O)c(C)c2)c2ccccc2C(=O)O)C=CC1=O | 1.58 µM (active) | –
95 | O=C(Oc1ccccc1)N1CCC2(CC1)CCN(c1ccccc1)CC2 | inactive | –
96 | CN(C)CCCc1cc(C(=O)Nc2ccc(-c3ccncc3)cc2)ccc1O | 5.01 µM (active) | –
97 | Fc1ccc2nc3[nH]c4ccccc4c3nc2c1 | inactive | –
98 | Cc1nc2nc(-c3ccc(Cl)cc3)nn2c(C)c1Cl | inactive | –
99 | CCOC(=O)C1=C(C)NC(C)=C(C(=O)OC)[C@@H]1c1cccc([N+](=O)[O-])c1 | – | -12% [at 25.6 µM]
100 | c1ccc(-c2nc(-c3cccs3)[nH]c2-c2ccccc2)cc1 | inactive | –
101 | O=C(O)c1cc(N=Nc2ccc([N+](=O)[O-])cc2)ccc1O | – | -8.54% [at 11.4 µM]
102 | Cc1cc(-c2ccc(Cl)cc2)oc(=O)c1NC(=O)c1ccccc1 | inactive | –
103 | COc1ccc2[nH]c(C(=O)c3ccccc3)cc2c1 | inactive | –
104 | COc1ccc(OC[C@@H](CO)OC)cc1 | – | -7.62% [at 11.4 µM]
105 | c1ccc2c3c([nH]c2c1)[C@@H]1[C@H]2CC[C@H]([C@H]4CCCN[C@H]42)N1CC3 | 7.94 µM (active) | –
